Assay outcomes deposited in PubChem BioAssay by National Center for Advancing Translational Sciences (NCATS).
The list is not random: actives were taken first. Their share in the collection is about 11%.
PNC inhibitor: High Content Assay for Compounds that inhibit the Assembly of the Perinucleolar Compartment | AID 2417, 2010 | activity change (PNC), negative = inhibition, % at 10 µM | PC3M PTB-GFP, PNC prevalence imaging, 16 h; active compounds read low | hit rate 3.1% among 140,000;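 active = readout at or below -70, meaning at least 70% loss of cells showing the perinucleolar compartment, a nuclear body marking cancer cells; inconclusive = readout between -30 and a set limit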;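 also: plate controls were DMSO wells for no effect and camptothecin positive control wells for full effect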
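PC3M cells stably expressing PTB-GFP, 750–1000 cells/well, treated 16 h at 37 °C with compound (23 nl of library stock), in duplicate. After paraformaldehyde fixation and Hoechst stain, imaged at 20x; PNC prevalence scored by image analysis.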
ALDH1A1 inh: qHTS Assay for Inhibitors of Aldehyde Dehydrogenase 1 (ALDH1A1); hit rate 7.3% among 220,000; Purified ALDH1A1, NADH fluorescence, propionaldehyde substrate; Aldehyde dehydrogenase 1A1 (Homo sapiens), P00352; Potency, µM (series often up to 75.3 µM), for inactives: top-dose activity, negative = inhibition, hits mostly inhibitors;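 also: potency is read from the fitted curve at half-maximal effect; plate controls were no enzyme wells and a reference inhibitor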
Target sequence (P00352 whole entry, looked up): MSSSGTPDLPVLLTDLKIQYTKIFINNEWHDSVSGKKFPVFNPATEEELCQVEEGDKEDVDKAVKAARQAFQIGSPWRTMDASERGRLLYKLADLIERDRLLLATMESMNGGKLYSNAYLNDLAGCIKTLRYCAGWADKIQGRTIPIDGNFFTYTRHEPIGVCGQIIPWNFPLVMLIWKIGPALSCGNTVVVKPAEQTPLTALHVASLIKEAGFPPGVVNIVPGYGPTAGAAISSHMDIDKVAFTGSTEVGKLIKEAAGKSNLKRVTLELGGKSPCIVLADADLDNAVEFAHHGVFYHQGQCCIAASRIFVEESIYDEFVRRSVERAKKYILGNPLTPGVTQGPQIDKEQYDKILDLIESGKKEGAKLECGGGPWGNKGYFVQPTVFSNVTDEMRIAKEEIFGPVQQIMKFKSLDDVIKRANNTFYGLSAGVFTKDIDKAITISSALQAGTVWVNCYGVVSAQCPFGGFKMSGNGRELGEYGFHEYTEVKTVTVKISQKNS
IMPase Li cell: qHTS Assay for Identifying the Cell-Membrane Permeable IMPase Inhibitors: Potentiation with Lithium | CHO-M1 cells, IP1 TR-FRET (IP-One), carbachol + lithium | Potency, µM (doses to about 59.4 µM), without a hit: at the top dose activity, negative = IMPase inhibition, actives largely listed as inhibitors | hit rate 0.35% among 210,000; active = well fitted curve in the direction sought with a large enough effect; inconclusive = small, poorly fitted or top-dose-only effect, or another doubt; inactive = no such curve, though single readings can be large; an effect the other way counts as inactive or inconclusive;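 also: IP1 builds up when IMPase is blocked and the TR-FRET signal falls; potency is read from the fitted curve at half-maximal effect; plate controls were basal vehicle for no effect and high inhibitor control for full effect; nearly all actives have a fitted effect of over 50% in size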
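CHO cells stably expressing M1 receptor (2000/well, cultured 16–30 h) treated 30 min at 37C with compound plus low lithium. Cytosolic IP1 by TR-FRET (665/620 ratio and 620 channel) after 10 min lysis; AC50 by Hill fit.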
NPSR antag: qHTS Assay for Antagonists of the Neuropeptide S Receptor: cAMP Signal Transduction. Q6W5P4. CHO-NPSR cells, cAMP TR-FRET, antagonist mode. Potency, µM (highest dose often 38.3 µM), for the others: at the top dose activity change, negative = inhibition, usual class: inhibitors. hit rate 1% among 220,000; active = well fitted curve in the direction sought with a large enough effect; inconclusive = small, poorly fitted or top-dose-only effect, or another doubt; inactive = no such curve, though single readings can be large; an effect the other way counts as inactive or inconclusive; also: potency is read from the fitted curve at half-maximal effect; nearly all actives have a fitted effect of over 50% in size
IMPase cell inh: qHTS Assay for Identifying the Cell-Membrane Permeable IMPase Inhibitors; inhibition (IP1 accumulation), % at 46.1 µM; Inositol monophosphatase 1 (Rattus norvegicus), P97697; 120,000 tested, under 10 active; AID 901, 2007; CHO-M1 cells, IP1 accumulation, HTRF TR-FRET ratio; active = well fitted curve in the direction sought with a large enough effect in the signal ratio, not every such curve was filed as active; inconclusive = small, poorly fitted or top-dose-only effect, or a change in a side signal; inactive = no such curve, though single readings can be large or run the other way; the % refers to the signal ratio;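 also: cells stimulated with carbachol in lithium chloride buffer; plate controls were DMSO basal wells for no effect and reference inhibitor wells for full effect; higher means more IMPase inhibition seen as more IP1 and lower FRET ratio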
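In this qHTS, compounds (final up to 46 uM) act on CHO-M1 cells that are then activated through the M1 receptor with carbachol, in pH 7.4 buffer containing 50 mM LiCl, for 30 min. IP1 accumulation is quantified by the IP-One immunoassay.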
HPGD block: qHTS Assay for Inhibitors of HPGD (15-Hydroxyprostaglandin Dehydrogenase) | Potency, µM, for the others: at the highest dose activity change, negative = inhibition, hits mostly inhibitors | hit rate 4.3% among 150,000 | purified HPGD, NADH fluorescence kinetic, PGE2 substrate; also: potency is read from the fitted curve at half-maximal effect
Target sequence (P15428 whole entry, looked up): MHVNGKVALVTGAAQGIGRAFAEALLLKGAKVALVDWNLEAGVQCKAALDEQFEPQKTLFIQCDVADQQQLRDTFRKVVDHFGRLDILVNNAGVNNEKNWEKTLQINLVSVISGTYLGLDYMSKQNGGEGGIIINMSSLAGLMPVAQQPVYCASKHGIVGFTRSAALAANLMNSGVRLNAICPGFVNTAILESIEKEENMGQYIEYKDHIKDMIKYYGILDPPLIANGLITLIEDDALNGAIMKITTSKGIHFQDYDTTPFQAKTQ
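20 nM HPGD preincubated 15 min at room temperature with compound in 50 mM Tris-HCl pH 8, 0.01% Tween 20. Started with 1 mM NAD+ and 30 uM prostaglandin E2; NADH fluorescence (360/450 nm) read 5 times over 30-s intervals, last minus first.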
* = called active by the depositor; ? = inconclusive; nt = no result given; [ ] = another dose, or the depositor's remark. Unless noted, calls follow the shape of the dose curve; as a rule, active = well fitted inhibition curve with a large enough effect (not every such curve was filed as active); inconclusive = small, poorly fitted or top-dose-only effect, or another doubt; inactive = no such curve, though single readings can be large or run the other way. Unless noted, % is scaled to controls: 0 for no effect and ±100 for the full control effect.

SMILES	PNC inhibitor	ALDH1A1 inh	IMPase Li cell	NPSR antag	IMPase cell inh	HPGD block
[N-]=[N+]=CC(=O)CCCN1C(=O)c2ccccc2C1=O	-27	10µM*	-9%[38.3 µM]	1%[46.1 µM]	4	-10%
COc1ccccc1CNC(=O)c1ccoc1C	22	?	-4%[38.3 µM]	-5%[46.1 µM]	-6	-22%
CC(C)(C)NC(=O)NC(=O)CN1CCN(C(c2ccccc2)c2ccccc2)CC1	nt	0%	1%	-55%	nt	nt
Cc1cccc(-c2n[nH]c(=S)n2/N=C/c2ccc(C)s2)c1	?	-1%	0%	-18%	nt	4µM*
O=C(NCc1ccc2c(c1)OCO2)c1cccc2c1C(=O)N(C1CCCCC1)C2	1	1%	17%	-8%	3	-7%
O=C(NCC1CCCO1)c1nc2c(nnn2Cc2ccccc2Cl)c(=O)[nH]1 (stereo not given)	-5	6%	-4%	-16%[46.1 µM]	?	13µM*
COC(=O)C(NC(=O)c1ccc(C)cc1)(Nc1cccc(C)n1)C(F)(F)F (stereo not given)	-100*	2%	9%	-10%[46.1 µM]	1	-13%
COc1ccccc1C(=O)NC(=S)N1CCc2ccccc21	nt	14µM*	13%	-25%	nt	nt
O=C(C1Cc2ccccc2O1)N1CCCCC1 (stereo not given)	7	-3%	3%[38.3 µM]	-3%[46.1 µM]	2	25µM*
O=C(COC(=O)COc1ccccc1[N+](=O)[O-])Nc1cccc(Br)c1	7	-15%	-9%	12%	-2	-3%
Oc1ccc(/C=N/N(Cc2ccccc2)c2ccccc2)c(O)c1O	nt	10µM*	6%	-23%	nt	nt
O=C(/C=C/c1ccccc1)N/C(=C\c1ccco1)C(=O)O	nt	-4%	nt	-10%	nt	nt
COc1cc(/C=N/NC(=O)C(=O)NCC2CCCO2)ccc1OCC(=O)N1CCOCC1 (stereo not given)	nt	-8%	-4%	21%	nt	nt
C/C(=C\C(=O)C(F)(F)F)Nc1ccc(C(F)(F)F)cc1	?	22µM*	-4%	2%[46.1 µM]	3	-4%
Cc1cccc(NC(=O)c2cc3ccccc3nc2C)c1	nt	-2%	2%	-9%	nt	nt
CCOc1ccc(C(C)=O)cc1COC(=O)C1=COCCO1	21	14µM*	1%[38.3 µM]	-9%[46.1 µM]	-8	-18%
CCCCC(=Nc1ccc(N)cc1)C1=C(O)C(C(=O)OC)C(C)(C)CC1=O (stereo not given)	34	?	58%[38.3 µM]	-21%[46.1 µM]	?	-4%
CCOC(=O)NC(=O)CSc1ccc2ccccc2n1	nt	?	-28%	-26%	nt	nt
Cc1ccc(C(=O)CSc2nsc(C)c2C#N)cc1	53	?	21%[38.3 µM]	-16%[46.1 µM]	-24[1.84 µM]	22µM*
CCCn1nc([N+](=O)[O-])c(C(C#N)c2nc3ccccc3s2)c(Cl)c1=O (stereo not given)	39	?	25%[38.3 µM]	10µM*	2	-18%
Cc1cccc(C)c1N1CCN(C(=O)Nc2ccc3c(c2)OCCO3)CC1	31	-6%	8%[38.3 µM]	-20%[46.1 µM]	3	-11%
O=C(Cc1ccccc1)Nc1cccc(NC(=O)c2cccs2)c1	nt	-5%	-1%	22%	nt	nt
O=C(COC(=O)c1cc2ccccc2cc1O)Nc1cccnc1Cl	27	2%	-4%	12%	nt	-2%
Cc1cccc(/C=C/C(=O)c2cc(Br)ccc(=O)c2O)c1	-4	20µM*	17%[38.3 µM]	10µM*	4	-26%
CC1=CC(C)(C)Nc2ccc(OC(=O)CN3C(=O)c4ccccc4C3=O)cc21	-25	?	8%	7.9µM*	nt	?
SMILES	PNC inhibitor	ALDH1A1 inh	IMPase Li cell	NPSR antag	IMPase cell inh	HPGD block
CCOC(=O)c1ccc(NC(=O)/C(C#N)=C/c2ccc(OC)cc2)cc1	nt	nt	nt	nt	-3	nt
CCS(=O)(=O)N1CCC(C(=O)NCc2cccc(OC)c2)CC1	-10	3%	nt	-5%[46.1 µM]	3	nt
Cc1sc(NC(=O)C2CCCO2)c(C(N)=O)c1C (stereo not given)	34	11µM*	14%	9%	-3	28µM*
O=C(COC(=O)CNS(=O)(=O)c1ccc2ccccc2c1)Nc1ccccc1Sc1ccccc1	50	18µM*	1%	17%	-4	-8%
Cc1ccc(S(=O)(=O)Nc2ccc3[nH]c(=O)[nH]c3c2)c(C)c1	nt	?	4%	1%	nt	nt
O=[N+]([O-])c1ncn(Cc2ccccc2Cl)n1	2	2%	5%	1%	nt	-11%
COc1ccc(C(=O)C2CCCN(C(=O)c3noc4c3CCCC4)C2)c(C)c1 (stereo not given)	nt	5µM*	17%	17%	nt	nt
Cc1ccc2occ(/C=C/C(=O)c3ccccc3O)c(=O)c2c1	74	7.9µM*	-8%[38.3 µM]	-6%[46.1 µM]	-18	-17%
COCC(=O)N1CCN(c2cccc(Cl)c2)CC1	nt	11%	7%	15%	nt	nt
c1ccc(CSc2ccc(-c3ccco3)nn2)cc1	-2	40µM*	3%	-5%	-16	-18%
COC(=O)CC(=O)Cc1nc(N)nc(Nc2ccc(C)c(C)c2)n1	-100*	1%	-18%	0%[46.1 µM]	2	-12%
COc1cc(C)c(CNc2ccc(OC)c(OC)c2)cc1C	0	25µM*	-6%[38.3 µM]	-14%[46.1 µM]	8	-17%
CO[C@@]12C[C@@H](COC(=O)c3cncc(Br)c3)CN(C)[C@H]1Cc1cn(C)c3cccc2c13	nt	-10%	26%	nt	9	0%
CC(=O)Nc1ccc2nc(-c3cccnc3)[nH]c2c1	-100*	?	0%	4%[46.1 µM]	-16	?
Cn1c(-c2c(N)n(C3CCCC3)c3nc4ccccc4nc23)nc2ccccc21	-94*	5%	-39%[38.3 µM]	-16%[46.1 µM]	-13	-11%
CC(C)c1nnc(SCC(=O)NCc2ccc3c(c2)OCO3)n1C	-100*	0%	7%	4%[46.1 µM]	-7	-15%
COc1ccc(C(=O)N/C(=C\c2cn(C)c3ccccc23)C(=O)OCCN(C)C)cc1	nt	3%	nt	-4%	nt	nt
O=C1NC(=S)N/C1=C/c1cccc([N+](=O)[O-])c1O	61	22µM*	19%[38.3 µM]	-14%[46.1 µM]	16	-27%
O=C(NC(=S)Nc1ccc2c(c1)C(=O)c1ccccc1C2=O)c1ccc(F)cc1	22	11µM*	-2%	2%	nt	-15%
COc1ccc(OCC(=O)NC(=S)NNC(=O)COc2ccc(Br)cc2Cl)cc1	nt	11µM*	-4%	5%	nt	nt
